Test results as given in PubChem BioAssay.
Values without a mark were called inactive. No rule for the calls is given here.

Biological target: Pantothenate synthetase (Mycobacterium tuberculosis (strain ATCC 25618 / H37Rv)) (UniProt P9WIL5)
Assay: Recombinant Mtb pantothenate synthetase (PanC) inhibitors, coupled enzyme, confirmatory (AID 375);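 also: 0% = full reaction with vehicle and 100% = no enzyme background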
Conditions: coupled enzyme assay; at 10 µM, active compounds read high

Sequence of Pantothenate synthetase (Mycobacterium tuberculosis (strain ATCC 25618 / H37Rv)) (P9WIL5 whole entry, looked up): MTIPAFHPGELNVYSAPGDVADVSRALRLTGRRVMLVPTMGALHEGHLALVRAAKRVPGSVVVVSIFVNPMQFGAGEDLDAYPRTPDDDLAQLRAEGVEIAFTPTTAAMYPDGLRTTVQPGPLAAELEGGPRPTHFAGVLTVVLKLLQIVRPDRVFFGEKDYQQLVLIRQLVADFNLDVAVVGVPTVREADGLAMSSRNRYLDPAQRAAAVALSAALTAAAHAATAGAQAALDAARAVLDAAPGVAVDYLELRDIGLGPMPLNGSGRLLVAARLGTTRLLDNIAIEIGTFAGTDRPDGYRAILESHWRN

Row | SMILES | inhibition
1 | Cn1c(=O)cc(SCC(=O)NCc2cccnc2)c2ccccc21 | 4%
2 | O=C(CSc1nnc(-c2ccccc2)o1)N1CCc2ccccc2C1 | 0%
3 | CCCNC(=O)NC1C(NC(=O)NCCC)N(C)C(=O)N1C (stereo not drawn) | 5%
4 | O=c1[nH]c(N2CCCCC2)nc2c1CCCC2 | 0%
5 | CCOc1cc(C(=O)N(C)Cc2cc3ccccc3[nH]c2=O)cc(OCC)c1OCC | 7%
6 | O/N=C/c1ccc(OCC(O)COc2ccc(/C=N/O)cc2)cc1 | 0%
7 | C=C(C)c1cccc(C(C)(C)NC(=O)NCC2CCCO2)c1 (stereo not drawn) | 2%
8 | Cc1ccc(-n2c(N)c(C(N)=O)sc2=S)cc1 | 6%
9 | COCCOc1nc2ccccc2nc1C | 0%
10 | O=C(NC1CC2CCC1C2)c1ccc(CN2CCOCC2)cc1 (stereo not drawn) | 5%
11 | CCOC(=O)C(C(C)=O)c1nc(C)nc2c1nnn2Cc1ccccc1Cl (stereo not drawn) | 0%
12 | COC(=O)c1cc(Br)c(=O)n(CCN2CCOCC2)c1 | 0%
13 | COc1ccc(OC)c(NC(=O)CCN2CCN(c3ccccc3F)CC2)c1 | 4%
14 | O=C(Cn1cc2c(n1)CCCC2)NCCc1ccccc1 | 0%
15 | O=C(COC(=O)Cc1cccc(C(F)(F)F)c1)NCC1CCCO1 (stereo not drawn) | 3%
16 | CCOc1ccccc1CN1C(=O)c2ccccc2C1C(=O)NCC1CCCO1 (stereo not drawn) | 11%
17 | COc1ccc(-n2c(SCC(=O)Nc3ccc(C(=O)O)cc3)nnc2-c2cccs2)cc1 | 0%
18 | CCOC(=O)c1ccc(NC(=O)CSC2=NC(=O)C(CC)C(=O)N2)cc1 (stereo not drawn) | 3%
